Bioassay records as filed in PubChem BioAssay.
This is a sample that favours compounds with a hit; in the whole collection about 4.1% have one here.
hgDAF-12 ag: H. glycines DAF-12 receptor agonists, primary screen, cell-based, luminescence, HEK293, GAL4 fusion, UAS-luciferase. activation, % at 6.8 µM. actives 1.8% (n = 370,000). HEK293 GAL4-hgDAF12 UAS-luciferase reporter, agonist luminescence; normalized to butyrate control;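 active = activation above a cutoff set at the mean of all screened compounds plus 3 SD, cut at about 10% in these data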;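 also: 0% = DMSO wells and 100% = sodium butyrate wells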
DAX1 inh-1: DAX1 (NR0B1) inhibitors, primary screen, cell-based, HEK293, Gal4-DAX1, luciferase luminescence | actives 0.99% (n = 340,000) | AID 504766, 2011 | HEK293 Gal4-DAX1 luciferase reporter | inhibition, % at 6.75 µM;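 active = inhibition above the mean over all tested compounds plus 3 SD, cut at about 4.2% in these data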;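 also: 0% = DAX1-transfected cells with DMSO and 100% = empty-vector control cells with DMSO; inhibition shows as a rise in luminescence from relieved DAX1 repression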
Target sequence (P51843 207-470 limits assumed): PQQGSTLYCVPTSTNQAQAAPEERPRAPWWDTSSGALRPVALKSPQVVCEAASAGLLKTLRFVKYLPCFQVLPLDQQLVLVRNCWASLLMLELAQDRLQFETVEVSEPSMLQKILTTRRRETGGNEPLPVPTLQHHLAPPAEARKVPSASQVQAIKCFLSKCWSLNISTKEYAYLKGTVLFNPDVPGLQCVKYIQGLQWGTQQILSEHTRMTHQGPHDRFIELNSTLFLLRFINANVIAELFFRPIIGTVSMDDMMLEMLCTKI
DAX1 inh-2: DAX1 (NR0B1) inhibitors on StAR promoter, primary screen, cell-based, luminescence, SF-1 (NR5A1), full-length DAX-1; HEK293T StAR-luciferase reporter, SF-1/DAX-1 repression relief; inhibition, % at 6.8 µM; actives 1.1% (n = 370,000); AID 652010, 2013;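 active = inhibition above the mean over all tested compounds plus 3 SD, cut at about 3.6% in these data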;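 also: 0% = DAX-1 cells with DMSO and 100% = cells lacking DAX-1 with DMSO; higher inhibition means more luminescence from relief of DAX-1 repression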
ssDAF-12 act: S. stercoralis DAF-12 nuclear receptor activators, primary screen, cell-based, luminescence, HEK293, GRIP1 co-expression, lit1-tk-luc | actives 1% (n = 370,000) | activation, % at 6.8 µM | HEK293 ssDAF-12/GRIP1 lit1-tk-luc reporter; % of 3 µM dafachronic acid response;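 active = activation above the mean over all tested compounds plus 3 SD, cut at about 0.9% in these data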;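 also: 0% = DMSO-only wells and 100% = 3 µM delta7-dafachronic acid wells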
hcDAF12 agonist: H. contortus DAF-12 nuclear receptor activators, primary screen, cell-based, luminescence, HEK293, lit1-tk-luc reporter; HEK293 hcDAF-12 lit1-tk-luc reporter; 0% DMSO, 100% Δ7-dafachronic acid; actives 1.4% (n = 370,000); activation, % at 6.8 µM; AID 652067, 2013;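 active = activation above the mean of all tested compounds plus 3 SD, cut at about 5.5% in these data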;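 also: 100% = response to 3 µM Δ7-dafachronic acid high control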
An asterisk follows results filed as active.

What do the screens show for `COCC(=O)N1[C@H](CO)[C@@H](c2ccc(-c3cccnc3)cc2)[C@H]1CN(C)S(=O)(=O)c1ccccc1[N+](=O)[O-]`?
hgDAF-12 ag: -3.5; DAX1 inh-2: 0.1; ssDAF-12 act: -0.7; hcDAF12 agonist: 0.1

What do the screens show for `COc1ccc(N/C=C/C(=O)c2ccccc2)cc1`?
hgDAF-12 ag: 12.5*; DAX1 inh-1: -3.0; DAX1 inh-2: 4.4*; ssDAF-12 act: 1.0*; hcDAF12 agonist: 5.4

What do the screens show for `Cc1cccc(NC(=O)c2cc3cc([N+](=O)[O-])ccc3s2)n1`?
hgDAF-12 ag: -0.2; DAX1 inh-1: 0.3; DAX1 inh-2: 0.8; ssDAF-12 act: -1.4; hcDAF12 agonist: -0.4

What do the screens show for `CCCCCn1nnnc1C1(C)Cn2nccc2C(=O)N1Cc1ccco1` (stereo unspecified)?
hgDAF-12 ag: 1.6; DAX1 inh-2: -0.2; ssDAF-12 act: -0.8; hcDAF12 agonist: -2.5

Results for COC(=O)c1c(-c2ccccc2)csc1NC(=O)c1ccco1 ?
hgDAF-12 ag: 10.8*; DAX1 inh-1: -0.1; DAX1 inh-2: 2.9; ssDAF-12 act: -1.0; hcDAF12 agonist: -0.5

What do the screens show for `O=[N+]([O-])c1ncccc1OCc1ccccc1Br`?
hgDAF-12 ag: 1.0; DAX1 inh-1: 0.0; DAX1 inh-2: -0.1; ssDAF-12 act: -0.7; hcDAF12 agonist: -1.8

What do the screens show for `CN(C)C1=NCCN1CC1CCCC1`?
hgDAF-12 ag: 1.3; DAX1 inh-1: 0.3; DAX1 inh-2: 0.0; ssDAF-12 act: 1.2*; hcDAF12 agonist: 3.2

What do the screens show for `Cc1ccccc1C(=O)NCCOc1ccccc1Cl`?
hgDAF-12 ag: 11.5*; DAX1 inh-1: 5.0*; DAX1 inh-2: 2.5; ssDAF-12 act: 1.1*; hcDAF12 agonist: 3.1

Results for COC(=O)c1ccc(CC(=O)c2c(C)cc(O)cc2O)o1 ?
hgDAF-12 ag: -0.6; DAX1 inh-1: 0.4; DAX1 inh-2: -0.7; ssDAF-12 act: -1.2; hcDAF12 agonist: 3.0

How did Clc1ccc(C2Nc3cccc4cccc(c34)N2)cc1 do in these assays?
hgDAF-12 ag: 0.8; DAX1 inh-1: 0.1; DAX1 inh-2: -0.6; ssDAF-12 act: 0.2; hcDAF12 agonist: 4.5

What do the screens show for `CCOc1ccc2nc(NC(=O)c3ccccn3)sc2c1`?
hgDAF-12 ag: -5.7; DAX1 inh-1: -4.3; DAX1 inh-2: -1.8; ssDAF-12 act: -1.4; hcDAF12 agonist: 2.3

Results for CC(=O)Nc1sc2c(c1C(c1cccc(Cl)c1)N1CCN(CCO)CC1)CCCC2 (stereo unspecified) ?
hgDAF-12 ag: -2.1; DAX1 inh-1: 4.9*; DAX1 inh-2: 0.1; ssDAF-12 act: -1.5; hcDAF12 agonist: -2.5

What do the screens show for `Clc1cccc(-c2ccc(-c3nc4ccccn4c3NCc3ccccc3)cc2)c1`?
hgDAF-12 ag: 7.0; DAX1 inh-1: 0.1; DAX1 inh-2: 0.9; ssDAF-12 act: 1.8*; hcDAF12 agonist: 1.7

Results for O=C1N/C(=C/c2ccsc2)C(=O)N1c1ccccc1 ?
hgDAF-12 ag: 11.8*; DAX1 inh-1: 2.8; DAX1 inh-2: 0.4; ssDAF-12 act: -0.7; hcDAF12 agonist: 0.1

Results for Cc1ccc(C(=O)/C=C/Nc2ccc3c(c2)OCO3)cc1 ?
hgDAF-12 ag: 2.2; DAX1 inh-1: 1.0; DAX1 inh-2: 1.2; ssDAF-12 act: 1.6*; hcDAF12 agonist: 0.6

What do the screens show for `NC(=O)NC(=O)C(c1ccccc1)N1CCN(S(=O)(=O)Cc2ccccc2)CC1` (stereo unspecified)?
hgDAF-12 ag: -0.6; DAX1 inh-1: 0.0; DAX1 inh-2: 0.3; ssDAF-12 act: 0.2; hcDAF12 agonist: 0.2

How did Cc1cc(-c2nnc(SCC(=O)NC3CC3)n2C(C)C)cs1 do in these assays?
hgDAF-12 ag: 1.3; DAX1 inh-1: -0.6; DAX1 inh-2: 0.6; ssDAF-12 act: -1.4; hcDAF12 agonist: -0.7

Results for O=[N+]([O-])c1ccc(/C=C/c2ccc3cccc([N+](=O)[O-])c3n2)cc1 ?
hgDAF-12 ag: 5.4; DAX1 inh-1: 1.1; DAX1 inh-2: -1.1; ssDAF-12 act: -0.8; hcDAF12 agonist: -0.7

Results for CC(C)c1ccc(NC2=CC(=O)CC(C)(C)C2)cc1 ?
hgDAF-12 ag: 1.7; DAX1 inh-1: 0.9; DAX1 inh-2: -0.1; ssDAF-12 act: -1.8; hcDAF12 agonist: -0.7

How did c1ccc2nc(-c3ccc(N4CCOCC4)cc3)ccc2c1 do in these assays?
hgDAF-12 ag: 9.3; DAX1 inh-1: -1.6; DAX1 inh-2: 3.8*; ssDAF-12 act: 0.1; hcDAF12 agonist: 6.3*

How did CCOC(=O)N1CCN(C(=O)CSC2=NS(=O)(=O)c3cc(F)ccc3N2)CC1 do in these assays?
hgDAF-12 ag: 0.6; DAX1 inh-1: 4.8*; DAX1 inh-2: -0.2; ssDAF-12 act: -1.3; hcDAF12 agonist: 1.5

What do the screens show for `CCc1ccc2oc(-c3ccc(OC)cc3)cc(=Nc3c(C)n(C)n(-c4ccccc4)c3=O)c2c1`?
hgDAF-12 ag: 16.7*; DAX1 inh-1: 0.4; DAX1 inh-2: 6.5*; ssDAF-12 act: 0.4; hcDAF12 agonist: 9.1*

What do the screens show for `CCCCOCCCNC(=O)C[C@@H]1C(=O)N(CCc2ccc(Cl)cc2)C2=CCCCC[C@]21C(=O)OC`?
hgDAF-12 ag: -5.2; DAX1 inh-2: -1.5; ssDAF-12 act: -0.8; hcDAF12 agonist: -2.0

Results for COc1ccc(NS(=O)(=O)c2cccc(C(=O)NCC(c3ccc(OC)cc3)N3CCCC3)c2)cc1 (stereo unspecified) ?
hgDAF-12 ag: 3.8; DAX1 inh-1: 0.8; DAX1 inh-2: 4.2*; ssDAF-12 act: -1.3; hcDAF12 agonist: -0.1

Results for CC(=O)Nc1ccc(C=NNc2ccc([N+](=O)[O-])cc2S(=O)(=O)Nc2ccccc2C(=O)O)cc1 ?
hgDAF-12 ag: -2.1; DAX1 inh-1: 0.8; DAX1 inh-2: 3.9*; ssDAF-12 act: -1.0; hcDAF12 agonist: -0.9

What do the screens show for `COc1cccc(CC(=O)OCC(=O)Nc2c(C)nn(-c3ccccc3)c2C)c1`?
hgDAF-12 ag: 6.6; DAX1 inh-1: 7.0*; DAX1 inh-2: 0.3; ssDAF-12 act: -1.0; hcDAF12 agonist: -0.9

What do the screens show for `CC(=O)n1cc(C2C(=O)CC(C)(C)CC2=O)c2ccccc21`?
hgDAF-12 ag: -1.0; DAX1 inh-1: 1.5; DAX1 inh-2: 1.7; ssDAF-12 act: 1.4*; hcDAF12 agonist: 6.3*

Results for COc1c(O)ccc(/C=N\NC(=O)c2ccc3c(c2)OCO3)c1[N+](=O)[O-] ?
hgDAF-12 ag: 1.1; DAX1 inh-1: 5.5*; DAX1 inh-2: 0.0; ssDAF-12 act: -0.6; hcDAF12 agonist: -1.3

What do the screens show for `Clc1ccc(-c2cnc3cccnn23)cc1`?
hgDAF-12 ag: 7.6; DAX1 inh-2: 0.8; ssDAF-12 act: 0.0; hcDAF12 agonist: 2.9
